# Laboratory results taken from the supplement of paper PMC6522484.
# ± gives the standard deviation of the averaged measurements.
# Tests used:
# DLD1 [1] = assay: cell viability (CellTiter-Glo) relative to plate median (fraction of plate median); higher = more viable cells; conditions: 5 µM; treatment time 24 h; reporter: 7TFP
# Summary of the method: (§1)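 Colorectal cancer cell lines stably transduced with lentiviral TCF/Wnt firefly luciferase reporters (7TFP or TCF4/Wnt) were seeded in 384-well plates. 24 h later they received library compounds at a final 5 µM for 24 h. Parallel plates were read for firefly luciferase or CellTiterGlo luminescence on a Tecan F500 reader. Each well's signal was normalised to the plate median (webcellHTS2, additive, no log transformation), and the mean of two independent replicates is reported.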
# HCT116 = assay: as above; conditions: 5 µM; treatment time 24 h; reporter: TCF4/Wnt
# Summary of the method: as §1
# SW480 [2] = assay: as above; conditions: 5 µM; treatment time 24 h; reporter: 7TFP
# Summary of the method: as §1
# DLD1 [3] = assay: TCF/Wnt firefly luciferase reporter signal relative to plate median (fraction of plate median); higher = higher Wnt reporter signal; conditions: 5 µM; treatment time 24 h; reporter: 7TFP
# Summary of the method: as §1
# SW480 [4] = assay: as above; conditions: 5 µM; treatment time 24 h; reporter: 7TFP
# Summary of the method: as §1
SMILES,cell viability (DLD1 [1]),cell viability (HCT116),cell viability (SW480 [2]),TCF/Wnt firefly luciferase reporter signal (DLD1 [3]),TCF/Wnt firefly luciferase reporter signal (SW480 [4])
COc1ccc(-c2cc(=O)c3c(O)c(OC)c(OC)c(OC)c3o2)cc1,1.01 ± 0.032,1.04 ± 0.072,1.02 ± 0.055,0.953 ± 0.062,1.01 ± 0.021
CCCCC[C@@H](O)[C@H]1C(=O)O[C@H](C)[C@@H](O)/C=C/C=C/C=C/C=C/C=C(\C)[C@@H](O)C[C@H](O)C[C@H](O)C[C@H](O)C[C@H](O)C[C@H](O)C[C@@H]1O,1.02,1.05 ± 0.05,0.989 ± 0.03,1.01 ± 0.022,1.09 ± 0.078
CC(C)(C)CC(C)(C)c1ccc(O)c(Cc2ccc(Cl)cc2Cl)c1,0.987 ± 0.075,1.05 ± 0.05,1.03 ± 0.014,0.86 ± 0.012,0.891 ± 0.11
CCCCC1C(=O)N(c2ccccc2)N(c2ccc(O)cc2)C1=O (stereo not given),0.923 ± 0.015,0.873 ± 0.038,0.898 ± 0.028,1.21 ± 0.057,1.02 ± 0.05
N/C(=N\C(=O)c1nc(Cl)c(N)nc1N)NCc1ccccc1,0.986 ± 0.035,0.969 ± 0.17,0.998 ± 0.031,1.07 ± 0.16,1.04 ± 0.066
O=CN(O)CCCC(NC(=O)C(CO)NC(=O)C1COC(c2ccccc2O)=N1)C(=O)NCCC(=O)NC1CCCN(O)C1=O (stereo not given) [Oxachelin hydrate],1.09 ± 0.13,1.11 ± 0.12,1.02 ± 0.05,1.2 ± 0.014,0.946 ± 0.16
Cc1cc(O)c(C)c(O)c1C(=O)O,1 ± 0.05,0.927 ± 0.0085,0.996 ± 0.021,0.792 ± 0.36,0.949 ± 0.23
C[C@@H]1CC[C@@]23CCC4(C)[C@@](C=CC5[C@@]6(C)CCC(=O)C(C)(C)C6CC[C@]54C)(OC2=O)C3[C@H]1C (stereo not given in full),0.982 ± 0.04,0.991 ± 0.15,0.956 ± 0.018,0.836 ± 0.09,0.921 ± 0.017
CCCCCCc1ccc(O)cc1O.Nc1c2ccccc2nc2ccccc12,1.03 ± 0.056,0.829 ± 0.0071,1.1 ± 0.057,1.98 ± 0.34,0.848 ± 0.045
NC(N)=O,1.03 ± 0.014,0.988 ± 0.088,0.999 ± 0.044,0.898 ± 0.0028,0.934 ± 0.076
COc1cc2ccc(=O)oc2c(O)c1O,0.945 ± 0.077,0.908 ± 0.061,0.966 ± 0.062,1.04 ± 0.042,0.9995 ± 0.00071
COc1cccc2c1C(=O)c1c(O)c3c(c(O)c1C2=O)C[C@@](O)(C(C)=O)C[C@@H]3O[C@H]1C[C@H](NC=O)[C@H](O)[C@H](C)O1 [Baumycin C1],0.9535 ± 0.0021,0.838 ± 0.081,0.9955 ± 0.0035,0.955 ± 0.042,1.05 ± 0.057
CC(COc1ccccc1)N(CCCl)Cc1ccccc1 (stereo not given),1 ± 0.057,1.05 ± 0.028,0.978 ± 0.025,1.05 ± 0.21,1.03 ± 0.014
CN1CCC[C@@H]1Cc1c[nH]c2ccc(CCS(=O)(=O)c3ccccc3)cc12,0.943 ± 0.028,1.05 ± 0.12,0.956 ± 0.023,0.945 ± 0.18,1.04 ± 0.063
CS(=O)(=O)OCCCCOS(C)(=O)=O,1.12 ± 0.2,1.06 ± 0.028,1.06 ± 0.05,0.9365 ± 0.005,0.984 ± 0.037
Cc1cccc(N(C)C(=S)Oc2ccc3ccccc3c2)c1,1.07 ± 0.028,1.09 ± 0.099,0.987 ± 0.018,0.897 ± 0.07,0.95 ± 0.04
O=c1c(-c2ccc(O)cc2)coc2cc(O)cc(O)c12,1.09 ± 0.021,1.03 ± 0.05,1.06 ± 0.021,1.065 ± 0.0071,1.12
COc1ccc(-c2cc(=O)c3c(O)cc(O[C@H]4O[C@H](CO[C@@H]5O[C@@H](C)[C@H](O)[C@@H](O)[C@H]5O)[C@@H](O)[C@H](O)[C@H]4O)cc3o2)cc1,0.995 ± 0.079,0.88 ± 0.1,0.979 ± 0.059,1.02 ± 0.029,0.9475 ± 0.00071
CN(C)CCOc1ccc(/C(=C(/CCCl)c2ccccc2)c2ccccc2)cc1,0.947 ± 0.034,1.02 ± 0.062,0.977 ± 0.047,0.962 ± 0.12,1.05 ± 0.073
CC(=O)Nc1ccc(S(=O)(=O)c2ccc(NC(C)=O)cc2)cc1,0.966 ± 0.1,0.94 ± 0.012,0.931 ± 0.012,1.09 ± 0.035,1.05 ± 0.042
C#CCCCCCCCCCCCC(O)CC(O)COC(C)=O (stereo not given),1.02 ± 0.021,1.05 ± 0.089,1.06 ± 0.014,1.08 ± 0.12,0.941 ± 0.098
c1ccc([C@H]2CN3CCSC3=N2)cc1,1.01,0.943 ± 0.11,1.02 ± 0.048,0.943 ± 0.043,0.947 ± 0.066
O=C(O)CCCN1C(=O)c2cccc3cccc(c23)C1=O,0.994 ± 0.08,1.04 ± 0.035,0.995 ± 0.05,0.96 ± 0.011,0.957 ± 0.047
CC(=O)Oc1ccc(O)cc1,1.03 ± 0.021,1.08 ± 0.035,1.04 ± 0.014,1.07 ± 0.042,1.035 ± 0.0071
CN1CCc2c(c3ccccc3n2Cc2ccccc2)C1,1.01 ± 0.051,1.01 ± 0.029,1.04 ± 0.035,1.05 ± 0.1,0.961 ± 0.14
"C[C@]12CCC[C@H](O1)c1c(cc3c(c1O)C(=O)c1c(O)cc(O)cc1C3=O)O2 [Averufin (Isoform A, Compound ID 7507)]",1.01 ± 0.12,1.05 ± 0.14,1.04 ± 0.088,0.896 ± 0.16,0.972 ± 0.083
CCN(CC)CCOC(=O)C(c1ccccc1)C1CCCCC1 (stereo not given),0.986 ± 0.0071,0.938 ± 0.13,0.978 ± 0.046,0.996 ± 0.0057,1.05 ± 0.075
OCCN1CCN(CCCN2c3ccccc3Sc3ccc(Cl)cc32)CC1,0.891 ± 0.027,0.917 ± 0.08,0.983 ± 0.025,1.03,0.976 ± 0.13
COc1ccccc1OCC(O)COC(N)=O (stereo not given),1.02 ± 0.076,1.01 ± 0.089,0.995 ± 0.035,0.982 ± 0.054,0.967 ± 0.047
